# High-throughput results: PubChem BioAssay, ICCB-Longwood Screening Facility, Harvard Medical School
# Vaccinia pol inh = inhibitors of vaccinia virus processive DNA synthesis (E9 polymerase) | in vitro processive DNA synthesis, absorbance read-out; hits give low values | normalized absorbance, % (concentration not given with the values) | 46,000 compounds, 0.94% hits; in the data active = normalized absorbance mostly below about 85%, no sharp cut-off; inactive = mostly above about 86%
# Active calls of the source: *. The full list was thinned out, with hits kept by preference.
SMILES,Vaccinia pol inh
O=C1NC(=O)C(=Cc2cccc3ccccc23)C(=O)N1,87.6
COc1ccc2oc(-c3ccccc3)cc(=O)c2c1,77.3
CN(C)[C@@H]1C(=O)C(C(N)=O)=C(O)[C@@]2(O)C(=O)C3=C(O)c4c(O)cccc4[C@@](C)(O)[C@H]3C[C@@H]12,98.9
CCC(=O)Nc1nnc(SCc2cccc(F)c2)s1,99.5
O=C(O)CN1C(=O)/C(=C/c2ccccc2)SC1=S,90.0
CC(Cc1ccccc1)[n+]1cc(/N=C(/N)[O-])on1 (stereo not drawn),99.7
COC(=O)c1ccc2c(c1)NC(=O)C1CCCN21 (stereo not drawn),94.4
COc1ccc2c(c1)-c1ccccc1S(=O)(=O)N2C,95.7
CCN1/C(=C/c2ccc3ccccc3[n+]2CC)Sc2cc(NC(C)=O)ccc21,39.2*
CN1C(=O)/C(=C/c2cn(CC(=O)N3CCOCC3)c3ccccc23)C(=O)NC1=S,100.1
COc1ccccc1N1C(=O)c2ccc(C(=O)Nc3cc(C)on3)cc2C1=O,100.3
Cc1ccc2oc(-c3ccccc3)cc(=NCCN(C)C)c2c1,30.3*
CCCCn1c2ccccc2n2cc(C(C)(C)C)nc12,95.0
O=C(C1CCCN(CC2CC3C=CC2C3)C1)N1CCC(Cc2ccccc2)CC1 (stereo not drawn),100.8
N=C1/C(=C\c2coc3ccccc3c2=O)C(=O)N=C2SC=NN12,45.6*
CN(C(=O)c1cc(-c2cccs2)nc2ccccc12)c1ccccc1,106.9
COC(=O)C1=CN(Cc2ccc(C)cc2)C=C(C(=O)OC)C1c1ccc(C)s1,112.5
CCc1cccc(NC(=O)NC2CC(=O)N(C3CCCC3)C2)c1 (stereo not drawn),106.8
Cc1cc(Oc2ccccc2)nc(SCc2ccccc2)n1,101.0
CCOc1ccc(-c2nc3ccc(-c4nc5ccc(N6CCN(C)CC6)cc5[nH]4)cc3[nH]2)cc1,22.6*
